Giardia FBPA inh = qHTS Assay for Inhibitors of Fructose-1,6-bisphosphate Aldolase from Giardia Lamblia; actives 0.71% (n = 290,000); Potency, µM (highest dose often 59.6 µM), without a hit: at the highest dose activity, negative = inhibition, usual class: inhibitors; purified Giardia FBPA; active = well fitted inhibition curve with a large enough effect; inconclusive = small, poorly fitted or top-dose-only effect, or effect the other way; also: nearly all actives have a fitted effect of over 55% in size
Target sequence (A8B2U2 whole entry, looked up): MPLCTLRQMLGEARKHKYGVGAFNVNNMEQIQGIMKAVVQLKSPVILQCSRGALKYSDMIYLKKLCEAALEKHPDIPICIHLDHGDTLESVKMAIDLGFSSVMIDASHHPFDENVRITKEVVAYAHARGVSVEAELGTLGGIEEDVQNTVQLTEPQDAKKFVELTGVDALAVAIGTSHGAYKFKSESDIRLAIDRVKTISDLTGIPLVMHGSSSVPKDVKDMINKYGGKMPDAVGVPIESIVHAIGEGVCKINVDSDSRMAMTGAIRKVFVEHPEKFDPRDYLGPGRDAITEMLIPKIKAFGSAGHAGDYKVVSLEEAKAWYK
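40 nM FBPA preincubated 10 min at RT with compound (up to 57.5 uM final), then substrate plus GAPDH/TPI/NAD/arsenate coupling and diaphorase/resazurin added. Fluorescence read after 20 min at RT, 525/598 nm.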
FMDV antiviral = High Throughput Screening for Foot and Mouth Disease Virus Antivirals; FMDV antiviral cell-based qHTS; Potency, µM (titrated, usually from 57.9 µM), for the others: at the top dose activity change, negative = inhibition, actives largely listed as inhibitors; actives 1.2% (n = 410,000); AID 1159524, 2015; calls by dose curve; tested in HEK293T cells; also: read-out not given here; nearly all actives have a fitted effect of over 45% in size
VACV mCherry inh = qHTS for Stage-Specific Inhibitors of Vaccinia Orthopoxvirus: mCherry Reporter Primary qHTS. Vaccinia virus mCherry reporter infection, fluorescence. Potency, µM (titrated, usually from 36.5 µM), for the others: at the top dose activity change, negative = inhibition, hits mostly inhibitors. actives 0.63% (n = 310,000); calls by dose curve; tested in A549 cells; also: nearly all actives have a fitted effect of over 35% in size
Vaccinia Venus = qHTS for Stage-Specific Inhibitors of Vaccinia Orthopoxvirus: Venus Reporter Primary qHTS | actives 0.46% (n = 330,000) | Potency, µM (titrated, usually from 36.5 µM), for inactives: top-dose activity change, negative = inhibition, hits mostly inhibitors | Vaccinia virus Venus reporter expression, fluorescence; calls by dose curve; tested in A549 cells; also: nearly all actives have a fitted effect of over 30% in size
The depositor's hits bear a star; i = inactive; ? = inconclusive; nt = not tested or not shown; ! = not active in a repeat; [ ] = another dose, or the depositor's remark. A selection: hits, their analogues and other compounds. The true share with any hit is near 2.2%. % is scaled to controls: 0 for no effect and ±100 for the full control effect; potency is read from the fitted curve at half-maximal effect.

SMILES	Giardia FBPA inh	FMDV antiviral	VACV mCherry inh	Vaccinia Venus
O=C1CC(c2ccccc2)Cc2[nH]c(=O)c(C(=O)O)cc21 (stereo not drawn)	nt	nt	35%	-4%
O=[N+]([O-])c1cc(Cl)ccc1Nc1nc(Nc2ccc(Cl)cc2[N+](=O)[O-])nc(N2CCOCC2)n1	nt	nt	10%	-13%
CCCN1C/C(=C/c2ccc3c(c2)OCO3)C(=O)/C(=C/c2ccc3c(c2)OCO3)C1	-28%	18µM*	?	?
COc1ccc(/C=C/C(=O)c2cc(C(=O)/C=C/c3ccc(OC)cc3)c(O)cc2O)cc1	nt	nt	-15%	-9%
CC1CN(Cc2c(O)ccc3c(=O)c(-c4ccccc4)coc23)CC(C)O1 (stereo not drawn)	0%	-19%	-3%	-14%
COC(=O)C1=NOC2(C=C(Br)C(OC)=C(Br)C2=O)C1 (stereo not drawn)	0%[12.9 µM]	nt	nt	nt
Cc1ccc(-c2csc(=Nc3ccccc3)n2Cc2ccc3c(c2)OCO3)cc1C	nt	8%	-8%	5%
CN1CCC(c2c[nH]c3ccc(O)cc23)CC1	2µM*!	-22%	-15%	-4%
O=[N+]([O-])C1C(c2ccccc2)C12c1ccccc1-c1ccccc12 (stereo not drawn)	nt	14µM*	?	?
Cc1ccc(F)cc1CNC(=O)c1cc(COc2ccc3ncccc3c2)on1	-2%	25µM*	?	-7%
CC(C)N1CCN(C(=O)c2cnn(-c3nccc(-c4ccc5c(c4)OCO5)n3)c2-c2ccco2)CC1	nt	-4%	?	-24%
O=C(Nc1cc(Sc2ccccn2)cc([N+](=O)[O-])c1)c1ccc([N+](=O)[O-])cc1	-10%	22µM*	-21%	?
COc1ccc(/C=C/c2cc(C(=O)O)c3ccccc3n2)cc1	-25%	2.8µM*	-24%	-13%
CCN1CCN(c2ccc(S(=O)(=O)N3CCCCC3)cc2NC(=O)c2ccc([N+](=O)[O-])o2)CC1	nt	-3%	4µM*	10µM*
CC1=NN(c2ccc(Cl)c(C(=O)O)c2)C(=O)C1	7%	-2%	i	2%
Cc1ccn2c(NCc3ccco3)c(-c3ccccc3)nc2c1	nt	nt	-13%	-8%
Cc1nn(S(=O)(=O)c2cccs2)c(C)c1Sc1ccccc1	-6%	nt	nt	nt
CNC(=O)c1sc(N2N=C3/C(=C\c4ccccc4)CCCC3C2c2ccccc2)nc1C (stereo not drawn)	nt	32µM*	-1%	-11%
COc1cc2sc3ccc(-c4ccc(CN5CCOCC5)cc4)cc3c(=O)c2cc1OC	nt	32µM*	-27%	?
Cc1ccc2sc(-c3ccc(N)cc3)nc2c1	nt	?	-10%	-4%
Cc1ccc(-c2cc(-c3ccccc3)cc(-c3ccccc3)[n+]2-c2ccccc2)cc1	nt	7.1µM*	8.9µM*	10µM*
NS(=O)(=O)c1ccc(N=Nc2ccc(=O)[nH]c2O)cc1	5.6µM*	4%	-4%	-3%
Cn1nnnc1Sc1ncnc2scc(-c3cc4ccccc4o3)c12	nt	18µM*	nt	nt
COc1ncccc1C(=O)N1CCOc2ccc(C(O)C(c3ccccc3)c3ccccc3)cc2C1 (stereo not drawn)	nt	5%	-19%	-14%
CN(C)c1nc2cc(Cl)ccc2cc1CN(Cc1ccc2c(c1)OCO2)C(=O)c1ccoc1	nt	6%	-9%	-2%
SMILES	Giardia FBPA inh	FMDV antiviral	VACV mCherry inh	Vaccinia Venus
Cc1ccc(C(O)C2=CCCC2=O)cc1 (stereo not drawn)	1%	nt	nt	nt
COc1cccc(C=C(C(C)=O)C(=O)c2ccccc2)c1	nt	20µM*	-6%	-12%
CSC1=NC=C(C#N)C2=NC(c3c(Cl)cccc3Cl)NN12 (stereo not drawn)	nt	40µM*	8%	-5%
CC1CCN(CC(CS(=O)(=O)c2ccc([N+](=O)[O-])cc2)N2CCC(C)CC2)CC1 (stereo not drawn)	-2%	28µM*	?	?
Cn1sc(=O)n(Cc2ccccc2)c1=O	-25%	nt	nt	nt
CCN(N=O)c1ccc(/C=C/c2ccnc3ccccc23)cc1	nt	nt	-27%	-20%
COc1ccc2ccccc2c1C1NC(=O)c2ccccc2N1 (stereo not drawn)	nt	-27%	?	5.6µM*
CCC(CC)N=C1NS(=O)(=O)c2cc([N+](=O)[O-])ccc21	-13%	28%	13µM*	?
CCc1sc(-c2cc3cccc(OC)c3oc2=O)nc1-c1ccccc1	nt	nt	23%	-8%
CCOC(=O)C1CCN(c2nc(N)c3c(N)nc(SCC(=O)O)cc3c2C#N)CC1	7.1µM*	-2%	-5%	-2%
CC[C@H](C)[C@H](NC(=O)CNC(=O)[C@H](CCCNC(=N)N)NC(=O)CNC(=O)[C@@H](NC(=O)[C@H](Cc1ccc(O)cc1)NC(=O)[C@H](Cc1c[nH]c2ccccc12)NC(=O)[C@H](C)NC(=O)[C@@H]1CCCN1C(=O)[C@H](CC(N)=O)NC(=O)[C@@H](NC(=O)[C@H](CC(=O)O)NC(=O)[C@@H]1CCCN1C(=O)[C@@H](N)[C@@H](C)O)[C@@H](C)CC)[C@@H](C)O)C(=O)N[C@@H](CCCNC(=N)N)C(=O)N1CCC[C@H]1C(=O)N[C@H](C(=O)NCC(=O)N[C@@H](CCCNC(=N)N)C(=O)N[C@@H](Cc1ccccc1)C(N)=O)C(C)C	-2%	nt	nt	nt
CCCCC/C=C\C/C=C\C/C=C\CCCCCCC(=O)NC(C)C(=O)O (stereo not drawn)	3%	nt	nt	nt
COc1ccc(OC)c(NC(=O)C2CCCCC2C(=O)O)c1 (stereo not drawn)	-8%	-22%	nt	-17%
C=CCNCCOCCOc1ccc(Cl)cc1C(C)(C)C	-28%	-16%	-4%	-16%
COc1cccc(/C=N/Nc2snc(SC)c2C#N)c1O	2%	?	10µM*	7.9µM*
COc1ccccc1C(CNc1ccc(S(=O)(=O)N2CCCC2)cc1[N+](=O)[O-])N(C)C (stereo not drawn)	-3%	-30%	8.9µM*	10µM*
Cc1cc(C(=O)Nc2cnn(Cc3ccc(Cl)cc3Cl)c2)no1	2%	-5%	nt	nt
COc1ccc(/C=C2\Sc3ccc(C(=O)N4CCN(Cc5ccccc5)CC4)cc3N(C)C2=O)cc1OC	1%	13µM*	nt	nt
Cc1ccc(-n2c(-c3ccccc3)nsc2=NC#N)cc1	nt	nt	3.5µM*	4.5µM*
Cn1nc(-c2ccccc2)c(/C=N/O)c1Cl	5%	-10%	-9%	-1%
COc1ccc(Nc2nc(N)c(C(=O)c3ccc(OC)cc3)s2)cc1	-9%	3%	1.8µM*	-25%
CCc1ccc(-c2nc(CN3CCC(C(=O)NCCN(CC)c4ccccc4)CC3)c(C)o2)cc1	4%	?	-20%	-16%
O=C(C1CC1)N(CCc1ccccc1)Cc1nc2ccccc2c(=O)[nH]1	-8%	28µM*	nt	?
COCCCNC(=O)c1ccc2c3c(onc13)-c1ccccc1C2=O	0.89µM*	-104%	10%	90%
